In ChEMBL document CHEMBL3433997, “St. Jude Leishmania screening dataset” (2016):

What was measured:
Assay type in all cases: functional
[1] = target: Solute carrier family 2, facilitated glucose transporter member 1 (Homo sapiens) (UniProt P11166); test: ST_JUDE_LEISH: Cytotoxicity at 2uM final concentration against transgenic Leishmania Mexicana promastigotes LmGLUT1 that are glucose transport deficient and complemented with the human glucose transporter GLUT1. Activity is measured by DNA content using SYBR green in vitro
Chain of Solute carrier family 2, facilitated glucose transporter member 1 (Homo sapiens) (P11166 whole entry): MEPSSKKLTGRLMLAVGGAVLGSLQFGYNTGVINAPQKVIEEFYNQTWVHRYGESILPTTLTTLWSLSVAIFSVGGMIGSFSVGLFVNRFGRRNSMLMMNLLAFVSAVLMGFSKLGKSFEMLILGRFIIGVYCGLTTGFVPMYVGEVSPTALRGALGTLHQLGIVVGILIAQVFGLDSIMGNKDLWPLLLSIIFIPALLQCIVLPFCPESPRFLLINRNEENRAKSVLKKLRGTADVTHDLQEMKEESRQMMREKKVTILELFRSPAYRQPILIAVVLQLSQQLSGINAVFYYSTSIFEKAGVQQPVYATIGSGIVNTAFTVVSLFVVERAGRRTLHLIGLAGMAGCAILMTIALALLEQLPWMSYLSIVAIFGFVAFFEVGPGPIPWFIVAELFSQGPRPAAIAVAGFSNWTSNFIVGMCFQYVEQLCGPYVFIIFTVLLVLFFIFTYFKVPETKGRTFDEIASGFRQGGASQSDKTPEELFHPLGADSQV

[2] = target: Hexose transporter 1 (Plasmodium falciparum) (UniProt O97467); test: ST_JUDE_LEISH: Cytotoxicity at 2uM final concentration against transgenic Leishmania Mexicana promastigotes LmPfHT that are glucose transport deficient and complemented with the Plasmodium falciparum hexose transporter. Activity is measured by DNA content using SYBR green in vitro
[3] = target: Glucose transporter (Leishmania mexicana) (UniProt O61059); test: ST_JUDE_LEISH: Cytotoxicity at 2uM final concentration against transgenic Leishmania Mexicana promastigotes LmGT2 that are glucose transport deficient and complemented with the L. Mexicana glucose transporter 2. Activity is measured by DNA content using SYBR green in vitro

| SMILES | inhibition [1] [%] | inhibition [2] [%] | inhibition [3] [%] |
| --- | --- | --- | --- |
| Cn1nccc1C(=O)NCCNCc1ccc(-c2cccc(-c3nc4ccccc4[nH]3)c2)cc1 | -0.28 | -0.94 | 0.68 |
| COc1ccc(C(C(=O)NC2CCN(C[C@H](O)c3ccnc4ccc(OC)cc34)CC2)N2CCN(Cc3ccccc3)CC2)cc1 (stereo partly drawn) | 0.34 | 0.74 | -0.21 |
| O=C(COc1cccc([N+](=O)[O-])c1)Nc1ccc(-c2nc3ccccc3[nH]2)cc1 | 1.62 | 2.12 | -1.82 |
| COCCCNc1sc(S(=O)(=O)c2ccccc2)nc1S(=O)(=O)c1ccc(Cl)cc1 | 3.07 | 3.36 | 1.01 |
| CCNc1cc(C)nc(Nc2ccc(NS(=O)(=O)c3cc(OC)ccc3OC)cc2)n1 | 16.8 | 12.1 | 5.24 |
| CCN(c1ccc(O)c(CN2CCCCC2)c1)c1ccc([N+](=O)[O-])cn1 | 2.79 | 1.08 | 0.72 |
| CC(C)C[C@H](NC(=O)c1cc2ccccc2s1)C(=O)N[C@H]1CCN(Cc2ccc(OC[C@@H]3CCCN3C)c(Cl)c2)C1 | 10.8 | 10.6 | 8.09 |
| O=C(/C=C/c1ccc(Cl)c(Cl)c1)N1CCC(CN2CCC(c3c[nH]c4ncccc34)CC2)CC1 | 4.3 | 3.52 | 2.38 |
| COc1cc(NC(=O)c2sc(-c3ccc(Cl)cc3)cc2NC(=O)N2CCCC2)ccc1OCCN1CCCC1 | 2.35 | 3.29 | 1.4 |
| CCn1ccc2c(N3CCCS3(=O)=O)cc(C(=O)N[C@@H](Cc3ccccc3)[C@H](O)CNC3CCCCC3)cc21 | -0.74 | 1.64 | 5.33 |
| O=C(Cc1ccc(Nc2nccc(Nc3cccc4[nH]ncc34)n2)cc1)Nc1ccc(C(F)(F)F)cc1 | 5.9 | 6.7 | 4.78 |
| CS(=O)(=O)c1ccc(CCNCc2ccc(-c3ccc(CN(C(=O)c4cccc(C#N)c4)C4CCN(Cc5ccccc5)CC4)cc3)nc2)cc1 | 5.06 | 4.14 | 5.74 |
| O=C(Nc1ccc([N+](=O)[O-])cc1)c1nn(-c2ccccc2)cc1/N=C/c1cccc(O)c1 | -0.62 | -1.47 | -1.45 |
| O=C(Nc1cccc(CN2CCN(C(=O)c3cccc(Cl)c3)CC2)c1)c1ccco1 | -4.34 | 0.58 | 3.82 |
| O=C(Nc1cccc(CN2CCCN(Cc3cccnc3)CC2)c1)c1cc2ccccc2s1 | 4.38 | 4.77 | -1.53 |
| CCOc1ccc2c(=NN=Cc3ccccc3OC)cc(C)[nH]c2c1 | 7.35 | 7.09 | 6.71 |
| Cc1cc(N[C@@H](Cc2ccccc2)C(=O)Nc2ccccc2)nc(NCCc2cccnc2)n1 | 10.6 | 11 | 9.02 |
| COc1ccccc1Cc1c(C)nc2nc(N)nc(N)c2c1C | 6.33 | 4.07 | 7.13 |
| CCc1cn(CCOC)c2ccc(C(=O)N[C@@H](Cc3ccccc3)[C@H](O)CNC(C)(C)CCCC(C)C)cc12 | 0.24 | 1.3 | 1.51 |
| C=CCNC(=O)CCCNC(=N)N | 1.5 | 1.22 | -0.35 |
| Cc1nnc2c(NC(=O)/C=C/c3ccc(OC(F)(F)F)cc3)cc3cc(Cl)ccc3n12 | 0.28 | 0.28 | 0.55 |
| C=Cc1ccccc1C1(O)CCN(CCCCNC(=O)c2ccc(-c3ccc(C#N)cc3)cc2)CC1 | 1.27 | 1.76 | -1.41 |
| CS(=O)(=O)CCNCc1cccc(-c2cc3c(Nc4ccc(OCc5cccc(F)c5)c(Cl)c4)ncnc3s2)c1 | -0.25 | -0.11 | -2.47 |
| CC(C)COc1ccc(Cl)cc1Cc1ccc(-c2nc3cc(CCN4CCCC4)ccc3[nH]2)o1 | 0.75 | 3.33 | 2.08 |

| SMILES | inhibition [1] [%] | inhibition [2] [%] | inhibition [3] [%] |
| --- | --- | --- | --- |
| C#CCOc1ccc(N2C(N)=NC(N)=NC2(C)C)cc1 | 2.23 | 1.16 | -0.42 |
| COc1cccc(-c2ccc(NC(=O)C3CCCN(Cc4cccc(OC)c4O)C3)cc2)c1 (stereo not drawn) | 3.21 | 2.29 | -0.64 |
| Cc1cccc2nc(-c3cccc(-c4cccc(NC(=O)Nc5ccc(Cl)c(Cl)c5)c4)c3)[nH]c12 | -0.37 | -0.17 | -0.99 |
| COc1ccc2nccc([C@@H](O)CN3CCC(NC(=O)Cc4cccc5c(Br)cccc45)CC3)c2c1 | 14.1 | 9.54 | 10.9 |
| COc1ccc2c(c1)CCCC2C(C)NCC(O)c1cccc(C(F)(F)F)c1 (stereo not drawn) | 8.86 | 5.98 | 6.3 |
| O=C(NC1CCN(CC2(c3ccccc3)CCCC2)CC1)c1n[nH]cc1Cl | 0.19 | 0.32 | -0.85 |
| Cc1cccc2sc(N(CCCn3ccnc3)C(=O)C=Cc3cccs3)nc12 | 12.6 | 12.7 | 6.56 |
| COc1ccc(NC(=O)[C@H](Cc2ccccc2)Nc2cc(C)nc(NCCc3ccccc3)n2)cc1 | 5.74 | 6.29 | 5.16 |
| CC(C)c1ccc(NC(=O)NCCCC2CCCN(CCCCCNC(=O)/C=C/c3ccc(Cl)c(Cl)c3)C2)cc1 (stereo not drawn) | 1.47 | 2.49 | 5.08 |
| CCCCN(C(=O)c1ccccc1C)c1nnc(-c2ccccc2C)s1 | 2.08 | 1.53 | -0.2 |
| N#Cc1ccc(Cn2ccc3c4c(N)nc(N)nc4ccc32)cc1 | 82.6 | 84.2 | 77.7 |
| CCN(CC)CCN(Cc1ccc(-c2ccc(C(F)(F)F)cc2)cc1)C(=O)Cn1cc(CCCc2cccc(F)c2F)c(=O)c2ccccc21 | 4.03 | 3.93 | 4.35 |
| Cc1cc2[nH]c(-c3ccc(C(=O)NCCCN4CCN(c5cccc(Cl)c5)CC4)cc3)nc2cc1Cl | 1.69 | 3.45 | -1.01 |
| COc1cccc(-c2cc(-c3ccc(NC(=O)c4ccccc4)cc3)c3c(N)ncnc3n2)c1 | -0.77 | 0.31 | -2.31 |
| Cc1c(Cc2ccc(F)cc2)c(Cl)nc2nc(N)nc(N)c12 | 0.75 | 0.4 | -0.27 |
| CCn1cc(C=C2Oc3c(ccc(O)c3CN3CCCCC3)C2=O)c2cc(OC)ccc21 | 3.02 | 2.04 | -0.31 |
| Cc1cc(N2CCCC2)nc(Nc2ccc(NC(=O)Nc3ccccc3)cc2)n1 | 2.65 | 2.28 | 3.63 |
| O=C(Cc1cn(-c2ccccc2)nc1-c1ccc(Cl)cc1)Nc1nccs1 | 7.92 | 8.35 | 7.98 |
| Oc1ccc(Cl)cc1Nc1nc(C(F)(F)F)nc2ccccc12 | 1.75 | 1.98 | 2.23 |
| CC(=O)N(C)/N=C/[C@H](CCc1ccccc1)NC(=O)[C@H](CC(C)C)NC(=O)c1cccc(OCCN2CCOCC2)c1 | 9.6 | 9.59 | 8.5 |
| Cc1cc(=NN=Cc2ccccc2F)c2ccccc2[nH]1 | 1.11 | 4.77 | 1.44 |
| COc1ccc(CNC2CCN(C)CC2)cc1-c1cccc(S(=O)(=O)NCc2ccccc2)c1 | 1.72 | 1.62 | 0.24 |
| CC1(C)N=C(N)N=C(N)N1c1ccc(Cl)c(Cl)c1 | -1.25 | 0.49 | 3.04 |
| O=C(Nc1ccc([N+](=O)[O-])cc1)Nc1cc(C(F)(F)F)ccc1F | 0.91 | 1.47 | 3.15 |

| SMILES | inhibition [1] [%] | inhibition [2] [%] | inhibition [3] [%] |
| --- | --- | --- | --- |
| CCCCCCC1(C)N=C(N)N=C(N)C1c1ccc(Cl)c(Cl)c1 (stereo not drawn) | 1.71 | 1.39 | 0.06 |
| COc1ccc(CNC(=O)NC2CCN(c3ccnc(Nc4ccc(OC)cc4)n3)C2)cc1 (stereo not drawn) | 1.61 | 1.7 | 1.82 |
| NC1CCCN(Cc2cccc(-c3cccc(-c4nc5ccccc5[nH]4)c3)c2)C1 (stereo not drawn) | 8.27 | 6.48 | 5.75 |
| CC(=NNC(S)=Nc1ccccc1Cl)c1ccccn1 | 18.6 | 19.6 | 12.2 |
| Cc1cc(C)c(C(=O)Nc2ccc3nc(C)cc(N)c3c2)c(C)c1 | -0.82 | 1.52 | 2.61 |
| OCC1CCN(Cc2cccc(C#Cc3cc4ncnc(Nc5ccc(OCc6cccc(F)c6)c(Cl)c5)c4s3)n2)CC1 | 14.1 | 8.82 | 9.61 |
| Cc1cc(NC(=O)c2cccs2)ccc1OC1CCN(Cc2ccccc2)CC1 | 3.33 | 3.27 | 3.22 |
| O=C(/C=C/c1ccc(Cl)c(Cl)c1)NCCCCCN1CCC(NC(=O)c2ccc(F)cc2F)CC1 | -3.32 | 5.55 | -1.5 |
| Cc1cc(NC(=O)c2ccc(S(=O)(=O)N(Cc3ccccc3)C(C)C)cc2)no1 | 3.7 | 3.18 | 3.77 |
| Clc1ccc2c(Cl)c(CNCCCNc3nc4ccccc4[nH]3)[nH]c2c1 | 0.17 | 0.94 | 1.14 |
| COc1cccc(OC(C)(C)c2nc(N[C@@H](C)c3ccccc3)c3cn[nH]c3n2)c1 | 1.92 | -1.84 | -1.65 |
| CC[C@H](C)CNC(=O)c1ccnc(-c2ccc(CN3CCC(N4CCCC4)CC3)cc2)c1 | 1.51 | 0.38 | 0.35 |
| CCCC(=O)NC(c1ccc(C)cc1)c1ccc2cccnc2c1O (stereo not drawn) | 3.47 | 4.55 | -1.36 |
| COc1cc2nc(NCCc3ccccc3)nc(N(C)Cc3ccccc3)c2cc1OC | 5.11 | 5.4 | 2.95 |
| Cc1noc(C)c1CN1CCCN(c2ccc3c(c2)CCN(Cc2ccc(-c4ncc[nH]4)cc2)CC3)CC1 | 1.29 | 3.6 | 1.65 |
| O=C(N1CCN(c2cccc(C(F)(F)F)c2)CC1)C(Cl)(Cl)Cl | 0.96 | 5.03 | 1.47 |
| CN1CCC(C(=O)Nc2cccc(-c3ccc(-c4nc5ccccc5[nH]4)cc3)c2)CC1 | -0.41 | 1.25 | 1.04 |
| NCCCNc1ccc(-c2ccc(NC(=O)Nc3cc(C(F)(F)F)ccc3F)cc2)cn1 | 2.29 | 2.81 | 1.11 |
| CCNc1cc(C(=O)N[C@@H](Cc2ccc(Cl)cc2)[C@H](O)CNC2CCCCC2)cc(N2CCCCS2(=O)=O)c1 | 0.89 | 1.36 | 1.39 |
| O=C1OC2(CN1CC1CCN(Cc3ccc(O)cc3Cl)C1)c1ccccc1-c1ccccc12 (stereo not drawn) | 0.5 | -2.55 | 2.67 |
| O=C(Nc1cccc(-c2cccc(-c3nc4cc(C(F)(F)F)ccc4[nH]3)c2)c1)Nc1ccc(F)c(F)c1F | -0.38 | -0.91 | 0.55 |
| Cc1ccc2c(Cc3cnc(N)nc3N)cc(C)c(N)c2n1 | 2.06 | 3.47 | -0.09 |
| CN(CC(=O)Nc1cc(C(F)(F)F)ccc1-n1cncn1)Cc1nc2ccccc2s1 | 2.07 | 2.69 | 5.21 |
